Inconclusive results are not listed. A number with no mark means an inactive call. Active and inactive are the calls of the source. Unless noted, calls follow the shape of the dose curve; as a rule, active = well fitted cell-killing curve with a large enough effect in the repeat runs (not every such curve was filed as active); inconclusive = weak or mixed curves, or effect the other way; inactive = no such curve, though single readings can be large or run the other way.
biological target: Bile acid receptor (Homo sapiens) (UniProt Q96RI1); assay: qHTS assay to identify small molecule antagonists of the farnesoid-X-receptor (FXR) signaling pathway (AID 743217; active = well fitted inhibition curve with a large enough effect in the signal ratio in the repeat runs, not every such curve was filed as active; the % refers to the signal ratio; also: potency is read from the fitted curve at half-maximal effect); settings: HEK293T FXR-UAS-bla, beta-lactamase ratio, CDCA-stimulated, 16 h; series mostly up to 62.6 µM; activity change, negative = inhibition: at the top concentration
Outline: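 FXR-UAS-bla HEK 293T cells (beta-lactamase reporter) given compound plus chenodeoxycholic acid (50 uM final), 16 h at 37C. LiveBLAzer B/G FRET substrate added for 2 h at room temperature; fluorescence read.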
% is scaled to controls: 0 for no effect and ±100 for the full control effect.

Chain of Bile acid receptor (Homo sapiens) (Q96RI1 whole entry, looked up): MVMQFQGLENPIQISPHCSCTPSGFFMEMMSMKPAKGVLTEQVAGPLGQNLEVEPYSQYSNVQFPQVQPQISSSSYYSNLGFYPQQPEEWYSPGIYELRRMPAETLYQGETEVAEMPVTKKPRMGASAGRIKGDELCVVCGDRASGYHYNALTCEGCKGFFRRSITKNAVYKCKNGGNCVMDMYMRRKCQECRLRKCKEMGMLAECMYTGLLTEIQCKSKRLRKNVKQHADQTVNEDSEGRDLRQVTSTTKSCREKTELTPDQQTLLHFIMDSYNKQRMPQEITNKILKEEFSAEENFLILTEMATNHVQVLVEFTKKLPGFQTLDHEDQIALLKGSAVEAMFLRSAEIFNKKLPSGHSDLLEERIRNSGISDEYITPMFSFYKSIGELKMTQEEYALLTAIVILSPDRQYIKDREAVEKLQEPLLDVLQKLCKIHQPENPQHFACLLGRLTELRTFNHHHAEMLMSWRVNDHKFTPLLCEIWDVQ

Compound | activity change, negative = inhibition | Potency
CC(C=O)Cc1ccc2c(c1)OCO2 (stereo unspecified) | 0.0016% | 
c1ccc(N2CCNCC2)cc1 | -1.27% | 
C[C@]12CC[C@H]3[C@@H](CCC4=CC(=O)CC[C@@]43C)[C@@H]1CC[C@@H]2C(=O)O | 4.34% | 
O=C(CCN1CC1)OCC(CO)(COC(=O)CCN1CC1)COC(=O)CCN1CC1 | 3.53% | 
Fc1ccc(C2(Cn3cncn3)OC2c2ccccc2Cl)cc1 (stereo unspecified) | -5.62% | 
O=C(Nc1ccccc1)N(Cc1ccc(Cl)cc1)C1CCCC1 |  | 54.9 µM (active)
CCNc1nc(NC(C)C)nc(OC)n1 | 0.0268% | 
NC1=NC(=O)C(c2ccccc2)O1 (stereo unspecified) | 1.25% | 
O=S(=O)(O)C(F)(F)C(F)(F)C(F)(F)C(F)(F)C(F)(F)C(F)(F)F | 3.19% | 
COP(=S)(OC)Oc1ccc(S(N)(=O)=O)cc1 | -7.85% | 
CCCCC(=O)Cl | 3.83% [at 81.1 µM] | 
Fc1cc(Br)ccc1CBr | 6.85% | 
O=C1OC(CCN2CCCCC2)OC1(c1ccccc1)c1ccccc1 (stereo unspecified) | -7.61% | 
Nc1c(Br)cc([N+](=O)[O-])cc1[N+](=O)[O-] | 7.08% [at 81.1 µM] | 
CCC#N | -4.88% [at 81.1 µM] | 
O=[N+]([O-])c1cc(Cl)c(Cl)c(Cl)c1 | 1.42% | 
CC(C)(C)NCC(O)c1cc(Cl)c(N)c(Cl)c1 (stereo unspecified) | 10.4% | 
CCOC(=O)/C=C(C)/C=C/C[C@@H](C)CCCC(C)C | -0.672% | 

system: not listed separately; assay: qHTS assay to identify small molecule agonists of the farnesoid-X-receptor (FXR) signaling pathway - cell viability counter screen (AID 743218; active = well fitted cell-killing curve with a large enough effect in the repeat runs; also: nearly all actives have a fitted effect of over 45% in size); settings: FXR-bla HEK293T viability, CellTiter-Glo luminescence, 16 h; series mostly up to 62.6 µM; viability change, negative = cytotoxic: at the top concentration
Outline: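 FXR-UAS-bla HEK 293T cells exposed to compounds for 16 h at 37C. Cytotoxicity read in the same wells by CellTiter-Glo luminescence after 30 min at room temperature, following the beta-lactamase FRET read.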

Compound | viability change, negative = cytotoxic
CC(C=O)Cc1ccc2c(c1)OCO2 (stereo unspecified) | 25.8%
c1ccc(N2CCNCC2)cc1 | 8.97%
C[C@]12CC[C@H]3[C@@H](CCC4=CC(=O)CC[C@@]43C)[C@@H]1CC[C@@H]2C(=O)O | -3.19%
CC1CCC(=O)O1 (stereo unspecified) | 9.69%
CC1=C(C(=O)O)N2C(=O)[C@@H](N)[C@H]2SC1 | 0.0554% [at 29.1 µM]
COc1cccc2c1cc([N+](=O)[O-])c1c(C(=O)O)cc3c(c12)OCO3 | -33.4%
O=C(CCN1CC1)OCC(CO)(COC(=O)CCN1CC1)COC(=O)CCN1CC1 | 1.29%
Fc1ccc(C2(Cn3cncn3)OC2c2ccccc2Cl)cc1 (stereo unspecified) | 2.53%
CC(C(O)c1ccccc1)N(C)C/C=C/c1ccccc1 (stereo unspecified) | -23.2%
CC1(C(=O)Nc2ccc(O)c(Cl)c2Cl)CCCCC1 | 40%
O=C1CN2CCOC2(c2ccccc2Cl)c2cc(Cl)ccc2N1 (stereo unspecified) | 5.06%
CCNc1nc(NC(C)C)nc(OC)n1 | 1.66%
NC1=NC(=O)C(c2ccccc2)O1 (stereo unspecified) | 21.4%
CCOC(=O)C1(c2ccccc2)CCN(CCc2ccc(N)cc2)CC1 | -20.8%
CCOC(=O)C(c1c(O)c2ccccc2oc1=O)c1c(O)c2ccccc2oc1=O | -16.3%
CC1COC2(c3ccccc3Cl)c3cc(Cl)ccc3NC(=O)CN12 (stereo unspecified) | -4.61%

Compound | viability change, negative = cytotoxic
O=S(=O)(O)C(F)(F)C(F)(F)C(F)(F)C(F)(F)C(F)(F)C(F)(F)F | -15.3%
Clc1ccccc1N1CCNCC1 | -1.2%
COP(=S)(OC)Oc1ccc(S(N)(=O)=O)cc1 | 12.1%
O=C(NCO)NCO | 15.4% [at 81.1 µM]
CCCCC(=O)Cl | 19.4% [at 81.1 µM]
O=C1OC(CCN2CCCCC2)OC1(c1ccccc1)c1ccccc1 (stereo unspecified) | 5.09%
Nc1c(Br)cc([N+](=O)[O-])cc1[N+](=O)[O-] | -2.19% [at 81.1 µM]
CCC#N | -2.65% [at 81.1 µM]
CCOP(=S)(Oc1cnc(C(C)(C)C)nc1)OC(C)C (stereo unspecified) | -11.8%
CC(C)(C)NCC(O)c1cc(Cl)c(N)c(Cl)c1 (stereo unspecified) | 3.63%
CCOC(=O)/C=C(C)/C=C/C[C@@H](C)CCCC(C)C | -7.81%
CCC(=O)C(CCN(C)C)(c1ccccc1)c1ccccc1 | 7.59%
CN1C[C@@H](NS(=O)(=O)N(C)C)C[C@@H]2c3cccc4c3c(cn4C)C[C@H]21 | -25.8%
CCN(CC)CCOC(=O)C(C)(c1ccccc1)c1ccccc1 | -4.18%
CC(C(=O)c1ccccc1)N(C)C (stereo unspecified) | -3.6%
COC(=O)COc1ccc(Cl)cc1Cl | -24.1%

biological target: Bile acid receptor (Homo sapiens) (UniProt Q96RI1); assay: qHTS assay to identify small molecule agonists of the farnesoid-X-receptor (FXR) signaling pathway (AID 743220; active = well fitted activation curve with a large enough effect in the signal ratio in the repeat runs, not every such curve was filed as active; the % refers to the signal ratio); settings: HEK293T FXR-UAS-bla, beta-lactamase FRET ratio, 16 h; series mostly up to 62.6 µM; activation: at the top concentration
Outline: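 Beta-lactamase reporter under UAS control in GeneBLAzer FXR HEK 293T cells (5000/well) measured with LiveBLAzer FRET substrate after 2 h at room temperature. Compound exposure lasted 16 h at 37C.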

Compound | activation
CC(C=O)Cc1ccc2c(c1)OCO2 (stereo unspecified) | -0.296%
c1ccc(N2CCNCC2)cc1 | 3.11%
CC1(C(=O)Nc2ccc(O)c(Cl)c2Cl)CCCCC1 | -0.057%
O=C(Nc1ccccc1)N(Cc1ccc(Cl)cc1)C1CCCC1 | -3.03%
O=C1CN2CCOC2(c2ccccc2Cl)c2cc(Cl)ccc2N1 (stereo unspecified) | -0.501%
NC1=NC(=O)C(c2ccccc2)O1 (stereo unspecified) | 7.89%
COP(=S)(OC)Oc1ccc(S(N)(=O)=O)cc1 | 2.11%
CCCCC(=O)Cl | -0.596% [at 81.1 µM]
Fc1cc(Br)ccc1CBr | 0.728%
CC(C)(C)NCC(O)c1cc(Cl)c(N)c(Cl)c1 (stereo unspecified) | 6.7%
CCOC(=O)/C=C(C)/C=C/C[C@@H](C)CCCC(C)C | -0.0712%

system: not listed separately; assay: qHTS assay to identify small molecule antagonists of the farnesoid-X-receptor (FXR) signaling pathway - cell viability counter screen (AID 743221); settings: FXR-bla HEK293T viability, CellTiter-Glo luminescence, 16 h; series mostly up to 62.6 µM; activity change, negative = cytotoxicity: at the top concentration; also: nearly all actives have a fitted effect of over 50% in size
Outline: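 GeneBLAzer FXR-UAS-bla HEK 293T cells, compound plus chenodeoxycholic acid (50 uM final), 16 h at 37 C. CellTiter-Glo added to the same wells after the beta-lactamase read; luminescence read after 30 min at room temperature as viability.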

Compound | activity change, negative = cytotoxicity
CC(C=O)Cc1ccc2c(c1)OCO2 (stereo unspecified) | 10.9%
c1ccc(N2CCNCC2)cc1 | 2.96%
C[C@]12CC[C@H]3[C@@H](CCC4=CC(=O)CC[C@@]43C)[C@@H]1CC[C@@H]2C(=O)O | 4.41%
CC1CCC(=O)O1 (stereo unspecified) | 6.72%
CC1=C(C(=O)O)N2C(=O)[C@@H](N)[C@H]2SC1 | 8.72% [at 29.1 µM]
O=C(CCN1CC1)OCC(CO)(COC(=O)CCN1CC1)COC(=O)CCN1CC1 | -5.74%
Fc1ccc(C2(Cn3cncn3)OC2c2ccccc2Cl)cc1 (stereo unspecified) | -11.4%
CC(C(O)c1ccccc1)N(C)C/C=C/c1ccccc1 (stereo unspecified) | -2.27%
O=C(Nc1ccccc1)N(Cc1ccc(Cl)cc1)C1CCCC1 | -10.1%
O=C1CN2CCOC2(c2ccccc2Cl)c2cc(Cl)ccc2N1 (stereo unspecified) | -3.26%
CCNc1nc(NC(C)C)nc(OC)n1 | -5.52%
NC1=NC(=O)C(c2ccccc2)O1 (stereo unspecified) | 6.62%
CCOC(=O)C1(c2ccccc2)CCN(CCc2ccc(N)cc2)CC1 | 0.154%
CCOC(=O)C(c1c(O)c2ccccc2oc1=O)c1c(O)c2ccccc2oc1=O | 1.57%
CC1COC2(c3ccccc3Cl)c3cc(Cl)ccc3NC(=O)CN12 (stereo unspecified) | 3.13%
COc1cccc(C(=O)NN(C(=O)c2cc(C)cc(C)c2)C(C)(C)C)c1C | 5.76%
O=S(=O)(O)C(F)(F)C(F)(F)C(F)(F)C(F)(F)C(F)(F)C(F)(F)F | -3.45%
CN1CCC(N(Cc2ccccc2)c2ccccc2)CC1 | -6.17%

Compound | activity change, negative = cytotoxicity
Clc1ccccc1N1CCNCC1 | -4.86%
COP(=S)(OC)Oc1ccc(S(N)(=O)=O)cc1 | 3.51%
O=C(NCO)NCO | 14.5% [at 81.1 µM]
CCCCC(=O)Cl | -0.167% [at 81.1 µM]
Fc1cc(Br)ccc1CBr | 0.757%
O=C1OC(CCN2CCCCC2)OC1(c1ccccc1)c1ccccc1 (stereo unspecified) | -8.52%
Nc1c(Br)cc([N+](=O)[O-])cc1[N+](=O)[O-] | -5.74% [at 81.1 µM]
CCC#N | 4.4% [at 81.1 µM]
O=[N+]([O-])c1cc(Cl)c(Cl)c(Cl)c1 | 0.426%
CCOP(=S)(Oc1cnc(C(C)(C)C)nc1)OC(C)C (stereo unspecified) | 5.56%
CC(C)(C)NCC(O)c1cc(Cl)c(N)c(Cl)c1 (stereo unspecified) | 1.02%
CCOC(=O)/C=C(C)/C=C/C[C@@H](C)CCCC(C)C | -12.8%
CCC(=O)C(CCN(C)C)(c1ccccc1)c1ccccc1 | -30.7%
ClCCCN1CCN(c2cccc(Cl)c2)CC1 | 0.879%
CN1C[C@@H](NS(=O)(=O)N(C)C)C[C@@H]2c3cccc4c3c(cn4C)C[C@H]21 | -9.1%
CCN(CC)CCOC(=O)C(C)(c1ccccc1)c1ccccc1 | 5.29%
CC(C(=O)c1ccccc1)N(C)C (stereo unspecified) | 9.2%
